Assay [1] in a line: inhibitors of TNFa-induced NFkB p65 translocation, primary screen, imaging, HUVEC, MLSMR starter and 10KST1 sets (AID 438;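 active means inhibition above 20% together with a positive visual image hit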;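 further: compound added about 3h40 before a 20 min TNFalpha stimulation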;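 on inhibition: signal is the nuclear over cytoplasmic p65 intensity ratio per well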). The note with it: HUVEC TNFa-induced p65 nuclear translocation; cell count: measured here: nuclei count (cytotoxicity indicator), at 2.08 µM; inhibition: at 2 µM, stronger effect = higher value, 0% TNFa-plus-vehicle, 100% no-TNFa wells.
Assay [2] in a line: inhibitors of mutant huntingtin aggregation, primary screen, imaging, exon1htt(103Q)mCFP cells, high-content imaging (AID 483;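 active means visual image review flags a hit and inhibition of aggregation exceeds 20%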;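 further: compound exposure lasted 3 days before fixation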;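 on nuclei count: percent of the per-plate median nuclei count of sample wells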). The note with it: exon1htt(103Q)mCFP cell line, aggregate imaging, at 2 µM; inhibition of aggregation: stronger effect = higher value; nuclei count: measured here: cell count, toxicity.
The nature of assay [3]: inhibitors of E-selectin induction by TNFa, primary screen, imaging, HUVEC, immunofluorescence, MLSMR starter and 10KST1 sets (AID 487).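 On inhibition: signal is fraction of cell area covered by stained E-selectin grains.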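 On nuclei count: 100% = median nuclei count of all wells on the same plate.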 As to conditions: HUVEC TNFalpha-induced E-selectin immunofluorescence imaging, at 2 µM; inhibition: stronger effect = higher value; nuclei count: measured here: cell number, toxicity.
Assay [4] deals with Voltage-gated potassium channel subunit beta-2 (Rattus norvegicus) (UniProt P62483). Nature of the assay: KvBeta enzyme negative modulators, primary screen, biochemical, NADPH fluorescence (AID 622;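 active means fluorescence slope higher than the sample average by over 3 SD, cut at about -0.22 in these data, passing the limit was not always enough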;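 further: slope of raw intensity against log time taken from 70 to 1610 s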). The note with it: recombinant KvBeta, 4-cyanobenzaldehyde reduction, at 10 µM, stronger effect = higher value.
For assay [5] the target is unchanged. Nature of the assay: KvBeta positive modulators, primary screen, biochemical, NADPH fluorescence (AID 623;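 active means NADPH fluorescence slope more negative than the mean of all samples by about 3 SD, 99.7% confidence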;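 further: fluorescence intensity change per second fitted from 20 to 320 s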). The note with it: Recombinant KvBeta, NADPH fluorescence decrease slope, 10 min; at 10 µM; stronger effect = lower value.
The target in assay [6] is Alpha-2C adrenergic receptor (Homo sapiens) (UniProt P18825). Description: modulators of alpha2C/GIRK thallium flux, primary screen, cell-based, HEK293 alpha2C/GIRK1/2 (AID 624;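 active means fluorescence slope after compound addition differing from the mean of all screened samples at 99.7% confidence, in either direction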;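 further: slope of fluorescence ratio to pre-addition baseline per second over 15 to 24 s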). The note with it: thallium flux BTC fluorescence, at 10 µM, actives lie on both sides.
A short description of assay [7]: inhibitors of Sendai virus-induced IRF3 signaling, primary screen, TLR/RLR signaling modifier project, cell-based, Sendai virus stimulus, luciferase, 10K MLSCN set (AID 602276;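 active means inhibition at or above 50% at 10 µM; inactive means inhibition below 50%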;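 further: firefly luciferase from ISG56 promoter only with Renilla not read in this screen; 0% = Sendai virus plus DMSO and 100% = medium plus DMSO without virus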). As to conditions: HEK293 RL24 IRF3 luciferase reporter, at 10 µM, stronger effect = higher value. (In general: A reporter such as luciferase makes a cellular process visible.)
Assay [8] can be described thus: inhibitors of poly I:C-induced TLR3 signaling, primary screen, cell-based, poly I:C stimulus, luciferase, 10K MLSCN set (AID 602277;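 active means inhibition of the reporter signal at or above 50%; inactive means inhibition below 50%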). The note with it: HEK293-TLR3 RL24 IRF3 luciferase reporter, at 10 µM, stronger effect = higher value.

SMILES strings stand for the structures. The source made the active and inactive calls.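 How the source made its calls, unless noted: active means visually confirmed hit in the image check and inhibition above 20%; inconclusive means visually confirmed hit but inhibition not above 20%; inactive means no visual hit in the image check.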

Chain of Alpha-2C adrenergic receptor (Homo sapiens) (P18825 whole entry, looked up): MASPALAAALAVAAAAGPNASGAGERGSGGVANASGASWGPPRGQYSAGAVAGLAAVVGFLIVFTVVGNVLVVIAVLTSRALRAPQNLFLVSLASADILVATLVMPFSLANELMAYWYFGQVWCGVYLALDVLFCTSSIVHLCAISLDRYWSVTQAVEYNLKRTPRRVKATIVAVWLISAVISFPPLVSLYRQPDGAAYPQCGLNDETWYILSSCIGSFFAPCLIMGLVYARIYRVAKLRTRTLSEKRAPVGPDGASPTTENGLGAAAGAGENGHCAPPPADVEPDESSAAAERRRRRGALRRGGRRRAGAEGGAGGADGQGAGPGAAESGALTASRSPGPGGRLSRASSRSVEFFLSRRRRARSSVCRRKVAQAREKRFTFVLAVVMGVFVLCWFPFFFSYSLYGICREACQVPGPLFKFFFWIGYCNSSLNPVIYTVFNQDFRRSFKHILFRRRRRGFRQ
Chain of Voltage-gated potassium channel subunit beta-2 (Rattus norvegicus) (P62483 whole entry, looked up): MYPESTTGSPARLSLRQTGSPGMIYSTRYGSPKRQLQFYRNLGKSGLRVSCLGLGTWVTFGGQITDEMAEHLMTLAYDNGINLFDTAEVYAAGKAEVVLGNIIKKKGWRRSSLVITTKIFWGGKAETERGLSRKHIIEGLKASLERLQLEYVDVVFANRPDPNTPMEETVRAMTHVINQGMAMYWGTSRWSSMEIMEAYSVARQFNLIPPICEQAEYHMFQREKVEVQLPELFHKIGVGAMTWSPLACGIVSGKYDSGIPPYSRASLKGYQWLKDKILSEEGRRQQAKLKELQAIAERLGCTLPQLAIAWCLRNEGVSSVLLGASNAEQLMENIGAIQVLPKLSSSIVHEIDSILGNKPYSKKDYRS

In the case of `CSCCC(N=CC1=C(O)CC(C)(C)CC1=O)C(=O)O` (centres undefined), the cell count in assay [1] amounted to 405. Moreover, the inhibition was 1.8% (inactive) in assay [1], -0.2% (inactive) in assay [3], 15.3% (inactive) in assay [7] and 22.3% (inactive) in assay [8]. For the same compound, the inhibition of aggregation in assay [2] was -10.8% (inactive). For the same compound, the values for the nuclei count in assay [2] and in assay [3] were 104% and 118%, respectively. Further, the fluorescence slope in assay [4] was -0.363 (inactive). In addition, the NADPH fluorescence slope in assay [5] is -4.2e-05 (inactive). In addition, the slope in assay [6] is 0.00607 (inactive).

`O=C(CSc1ccc2nnc(-c3ccccc3)n2n1)N1CCN(c2ccccc2)CC1`: the cell count in assay [1] worked out at 616. Further, the inhibition in assay [1] is 0.3% (inactive); in assay [3], -34.8% (inactive); in assay [7], -9.77% (inactive); in assay [8], 3.8% (inactive). The inhibition of aggregation in assay [2] was 9.9% (inactive). In addition, the nuclei count amounted to 110% in assay [2] and 111% in assay [3]. The fluorescence slope in assay [4] was -0.592 (inactive). The NADPH fluorescence slope in assay [5] is -3.7e-05 (inactive). Further, in assay [6], the slope is 0.00674 (inactive).

Regarding `CC(=O)Nc1ccc(OC(=O)c2cccs2)cc1`, in assay [1], the cell count was 716. Besides, the inhibition in assay [1] is 10.2% (inactive); in assay [3], 27.9% (inactive); in assay [7] it was 8.66% (inactive); in assay [8], 20% (inactive). The inhibition of aggregation in assay [2] was -5% (inactive). Further, the nuclei count stood at 107% in assay [2] and 94.2% in assay [3]. For the same compound, the fluorescence slope in assay [4] is -0.473 (inactive). Moreover, the NADPH fluorescence slope in assay [5] was 5.9e-06 (inactive). In assay [6], the slope was 0.00674 (inactive).

On to `COc1cc(C(=O)Nc2cccc(-c3nc4cc(C)ccc4o3)c2)cc(OC)c1OC`, for which the cell count in assay [1] is 507. For the same compound, the inhibition is 7% (inactive) in assay [1], -126% (inactive) in assay [3], 0.465% (inactive) in assay [7] and -22.5% (inactive) in assay [8]. In addition, in assay [2], the inhibition of aggregation is -1.2% (inactive). Moreover, the nuclei count amounted to 90.7% in assay [2] and 126% in assay [3]. Also, the fluorescence slope in assay [4] is -0.582 (inactive). Besides, the NADPH fluorescence slope in assay [5] was -3.2e-05 (inactive). Moreover, the slope in assay [6] was 0.0093 (inactive).

On to `CCOC(=O)N1CCN(c2c(N3CCN(c4ccccn4)CC3)c(=O)c2=O)CC1`, for which the cell count in assay [1] turned out to be 555. Also, the inhibition in assay [1] was 3.4% (inactive); in assay [3] it was -24.6% (inactive); in assay [7] it was 9.82% (inactive); in assay [8], 16.3% (inactive). Besides, in assay [2], the inhibition of aggregation was 25.3% (inactive). Further, the nuclei count in assay [2] amounted to 76.1%; in assay [3], 119%. Besides, in assay [4], the fluorescence slope is -0.506 (inactive). Also, the NADPH fluorescence slope in assay [5] is -5.8e-06 (inactive). In addition, the slope in assay [6] was 0.00633 (inactive).

In the case of `O=C(NCCc1ccccn1)c1ccc(COc2ccccc2)o1`, the cell count in assay [1] worked out at 450. The inhibition in assay [1] was -26.3% (inactive); in assay [3] it was -39.9% (inactive); in assay [7], 3.41% (inactive); in assay [8], -2.41% (inactive). For the same compound, the inhibition of aggregation in assay [2] is 8.3% (inactive). In addition, the nuclei count in assay [2] was found to be 93.3%; in assay [3], 156%. Besides, the fluorescence slope in assay [4] is -0.449 (inactive). Also, the NADPH fluorescence slope in assay [5] was -4.6e-05 (inactive). In addition, the slope in assay [6] was 0.00624 (inactive).

As for `COc1ccccc1N1CC(C(=O)Nc2cccc(C(=O)O)c2)CC1=O` (centres undefined), the cell count in assay [1] was determined as 495. In addition, the inhibition is -16.1% (inactive) in assay [1], -32.1% (inactive) in assay [3], -5.85% (inactive) in assay [7] and -4.45% (inactive) in assay [8]. Also, in assay [2], the inhibition of aggregation was 10.1% (inactive). Moreover, the values for the nuclei count in assay [2] and in assay [3] were 76.3% and 127%, respectively. Further, the fluorescence slope in assay [4] is -0.547 (inactive). In assay [5], the NADPH fluorescence slope is 2.1e-05 (inactive). In addition, in assay [6], the slope is 0.00458 (inactive).

`CCCNC(=O)c1ccccc1C(=O)NCCC`: in assay [1], the cell count was found to be 386. The inhibition in assay [1] was -1.6% (inactive); in assay [3] it was -3.9% (inactive); in assay [7] it was 15.6% (inactive); in assay [8], 18% (inactive). The inhibition of aggregation in assay [2] was 23.1% (inactive). Moreover, the nuclei count in assay [2] was found to be 94.4%; in assay [3] it was 115%. For the same compound, the fluorescence slope in assay [4] was -0.53 (inactive). Further, the NADPH fluorescence slope in assay [5] is 0.000133 (inactive). Moreover, in assay [6], the slope is 0.00613 (inactive).

`C=CCN1C(=O)C2(C(C#N)=C(N)Oc3n[nH]c(CCC)c32)c2ccccc21` (centres undefined): the cell count in assay [1] amounted to 389. Moreover, the inhibition in assay [1] is 3.2% (inactive); in assay [3] it was -37.6% (inactive); in assay [7] it was 11.3% (inactive); in assay [8] it was 16.8% (inactive). In addition, the inhibition of aggregation in assay [2] is -32.8% (inactive). The results for the nuclei count in assay [2] and in assay [3] were 95.3% and 114%, respectively. For the same compound, the fluorescence slope in assay [4] was -0.625 (inactive). Also, the NADPH fluorescence slope in assay [5] was -3.8e-05 (inactive). Further, in assay [6], the slope was 0.00735 (inactive).

As usually defined, the inhibition is the relative decrease from the control value, in per cent.

The record behind these values is PubChem BioAssay.
